Test [1] in a line: NCATS anti-infectives library activity on the primary C. elegans qHTS viability assay (AID 1745855; calls by dose curve; further: potency means the concentration at half of the fitted maximal effect). The note with it: C. elegans worm area imaging, day 7; series mostly up to 41.8 µM. A digest of the protocol:
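Viability is taken from GFP fluorescence of PE254-GFP-FLuc C. elegans imaged by laser cytometry over 7 days. Ten L1 worms per well grow at 21 °C on TOP10 E. coli capsules with titrated compound; levamisole marks toxicity.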
(Quantitative high-throughput screening tests each substance at several concentrations.)

In test [2] the target is Peroxisome proliferator-activated receptor gamma (Homo sapiens) (UniProt P37231). As to the kind of experiment: qHTS assay for small molecule agonists of peroxisome proliferator-activated receptor gamma signaling (AID 588536; active means well fitted curve in the direction sought with a large enough effect in the signal ratio, with a control signal flat, not every such curve was filed as active; the % refers to the signal ratio;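 further: 0% = DMSO basal wells and 100% = rosiglitazone at 2 µM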). The note with it: HEK293 PPARg-UAS-bla, beta-lactamase ratio, 16 h, percent of rosiglitazone response, DMSO as zero; series mostly up to 76.7 µM. A digest of the protocol:
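Test agents, titrated, stimulated HEK293 UAS-bla cells overnight (16 h, 37 C). Substrate CCF4 was then added for two hours at room temperature before fluorescence reading.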

For test [3] the target is unchanged. Kind of test: qHTS assay for small molecule antagonists of peroxisome proliferator-activated receptor gamma signaling (AID 588537; active means well fitted inhibition curve with a large enough effect in the signal ratio, with a control signal flat, not every such curve was filed as active; the % refers to the signal ratio;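 further: reporter cells co-stimulated with 50 nM rosiglitazone agonist during compound treatment; % of control where 0% means no effect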). To be noted: HEK293 PPARg-UAS-bla, beta-lactamase ratio, antagonist mode; series mostly up to 76.8 µM. A digest of the protocol:
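Inhibitors of agonist-stimulated UAS-bla reporter activity were sought in HEK293 cells; rosiglitazone (50 nM) defined full signal and DMSO baseline. Curves fitted to Hill model gave IC50 and efficacy.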

Test [4] in a line: qHTS assay for small molecule antagonists of retinoid X receptor alpha signaling (AID 588546).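 Further: cells stimulated with 9-cis-retinoic acid as agonist; on the % scale 0 is the no-effect control and ±100 the full control effect.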 The note with it: HEK293T RXRa-UAS-bla, beta-lactamase ratio, antagonist mode; measured here: W530 green channel, cytotoxicity proxy. The method in brief:
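Beta-lactamase reporter inhibition, read as CCF4 fluorescence ratio (ex 405, em 460/530 nm) after 2 h at RT. HEK293T UAS-bla cells, 2500/well, were stimulated with 9-cis-RA at 500 or 100 nM final alongside test compound for 18 h at 37 C.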

Test [5] in a line: Confirmation and Secondary Assay for Modulators of Hemoglobin Beta Chain Splicing at IVS2 654 locus (AID 910).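 Further: HeLa cells stably carrying EGFP split by mutant beta-globin IVS2-654 intron; per-well total GFP intensity by laser scanning cytometry after 2-day treatment; % of control where 0% means no effect.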 To be noted: HeLa EGFP-654 splicing reporter, GFP fluorescence, 48 h; series mostly up to 46.1 µM. A digest of the protocol:
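Readout: per-well total peak green fluorescence (488 nm ex, 500–520 nm em) from objects 5–250 µm, reflecting correct splicing of an EGFP-654 reporter. Compounds were applied for 2 days at 37 °C to overnight-plated HeLa EGFP-654 cells; controls were DMSO and 500 nM IVS2-654 PNA.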

The nature of test [6]: Confirmation and Secondary Assay for Modulators of Hemoglobin Beta Chain Splicing at IVS2 705 locus (AID 930). Further: % of control where 0% means no effect. The note with it: HeLa EGFP-705 splicing reporter, GFP fluorescence, 48 h; series mostly up to 46.1 µM. A digest of the protocol: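 Fluorescence gain (488 nm laser, 500-520 nm PMT) reflects restored correct splicing of a mutant IVS2-705 intron inside EGFP in stably transfected HeLa cells after 2-day compound treatment.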

A short description of test [7]: qHTS profiling for inhibitors of Plasmodium falciparum proliferation (AID 504749).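 Further: 0% = DMSO vehicle and full inhibition = artemisinin control; nearly all actives have a fitted effect of over 60% in size.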 To be noted: P. falciparum in erythrocytes, SYBR Green DNA, 72 h, at 28.7 µM (top of the series). A digest of the protocol: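 Three-day growth assay of blood-stage parasites in erythrocytes (0.3% parasitemia, 2.5% hematocrit) at 37 C, 5% CO2, quantified by SYBR Green DNA staining after overnight detergent lysis.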

The nature of test [8]: qHTS assay for small molecule agonists of retinoid X receptor alpha signaling (AID 588544; calls by dose curve;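 on activation: 0% = DMSO basal wells and 100% = reference agonist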). The note with it: HEK293T RXRa-UAS-bla, beta-lactamase reporter, 18 h; 530 nm emission.
Test [9] concerns the target Retinoic acid receptor RXR-alpha (Homo sapiens) (UniProt P19793). Described as above. To be noted: HEK293T RXRa-UAS-bla, beta-lactamase reporter, 18 h; series mostly up to 76.7 µM.
A short description of test [10]: qHTS assay for small molecule activators of the p53 signaling pathway (AID 651743; active means well fitted activation curve with a large enough effect in the signal ratio, not every such curve was filed as active; the % refers to the signal ratio; further: % of control where 0% means no effect). The note with it: HCT-116 p53RE-bla, beta-lactamase FRET ratio, 16 h; activation: stronger effect = higher value. A digest of the protocol: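 Screen for p53 pathway agonists uses stably transfected p53RE-bla HCT-116 cells, 4,000 per well, treated 16 h at 37 C with compounds in DMSO.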
Test [11] can be described thus: qHTS assay for small molecule activators of the nuclear factor-kappa B (NF-kB) signaling pathway (AID 651749; active means well fitted activation curve with a large enough effect in the signal ratio; the % refers to the signal ratio; further: % of control where 0% means no effect). To be noted: NF-kB-bla ME-180 cells, beta-lactamase FRET ratio, 16 h; stronger effect = higher value. A digest of the protocol:
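Stably transfected ME-180 line; NF-kB response element upstream of beta-lactamase. Treatment: compound or DMSO, 16 hr. Detection: fluorescent FRET substrate.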

The nature of test [12]: qHTS assay for cell viability of HEK293 cells (AID 743288). Further: on the % scale 0 is the no-effect control and ±100 the full control effect; nearly all actives have a fitted effect of over 50% in size. To be noted: ATP luminescence (CellTiter-Glo), 18 h; max response: stronger effect = lower value. A digest of the protocol: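 Environmental chemicals tested in qHTS format against parental HEK293 cells; 18 h treatment, 37 C; read-out ATP luminescence (CellTiter-Glo), 30 min RT development.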
The target of test [13] is Cytochrome P450 3A4 (Homo sapiens) (UniProt P08684). As to the kind of experiment: qHTS for inhibitors of CYP3A4 against the NCATS DSHEA and TCM libraries (AID 1919971).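 Further: on the % scale 0 is the no-effect control and ±100 the full control effect; inhibition lowers luminescence from luciferin made by CYP3A4.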 To be noted: recombinant CYP3A4 enzyme activity, luminescence qHTS; series mostly up to 34.1 µM. The method in brief: (§1)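 Luminescent P450-Glo readout. Enzyme plus pro-luciferin substrate in manufacturer buffer (typically 100 mM KPO4); 15 min RT preincubation; 1x NADPH regenerating system, 30-45 min RT in the dark; detection reagent 30 min.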

In test [14] the target is Cytochrome P450 2C19 (Homo sapiens) (UniProt P33261). Kind of test: qHTS for inhibitors of CYP2C19 against the NCATS DSHEA and TCM libraries (AID 1919974).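 Further: luminescence from luciferin released by CYP2C19 oxidation of a pro-luciferin substrate; on the % scale 0 is the no-effect control and ±100 the full control effect.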 To be noted: CYP2C19 enzyme inhibition, luminescence qHTS; series mostly up to 34.1 µM. A digest of the protocol: as §1
Test [15] in a line: KB-3-1 P-gp reporter qHTS against the NCATS DSHEA and TCM libraries (AID 1919975). Further: 0% is about no effect. The note with it: KB-3-1 parental cells, CellTiter-Glo luminescence viability, 72 h; series mostly up to 26.1 µM. A digest of the protocol:
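CellTiter-Glo luminescence viability readout; KB-3-1 parental cells, 500/well, attached ~4 h, then compound for ~72 h, 37C, 5% CO2. Bortezomib intraplate control.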

A short description of test [16]: qHTS Counterscreen for compound interference against the NCATS DSHEA and TCM libraries (AID 1919978).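 Further: compounds preincubated with 1 µM D-luciferin or buffer before detection reagent; % of control where 0% means no effect.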 The note with it: firefly luciferase detection reagent interference, luminescence. The method in brief:
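Luminescence counterscreen for detection-kit interference: compounds at 19.5 nM–39.8 uM final, 15 min RT with 1 uM D-luciferin or buffer only; detection reagent added, 30 min RT, then read.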

Test [17] in a line: Dual reporter qHTS for agonist of Pregnane X Receptor (hPXR) against the NCATS DSHEA and TCM libraries: Fluorescence readout (AID 1920058). Further: 0% is about no effect. The note with it: PXR dual reporter cells; series mostly up to 40 µM. The method in brief: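 hPXR-Luc HepG2 cells (2000/well) in phenol red-free medium with charcoal-stripped FBS attached for 5 h, then were exposed to compounds for about 24 h at 37 °C. Viability was read by CellTiter-Fluor fluorescence (Ex/Em 405/540 nm) after 1 h.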

The target in test [18] is Nuclear receptor subfamily 1 group I member 2 (Homo sapiens) (UniProt O75469). As to the kind of experiment: Dual reporter qHTS for agonist of Pregnane X Receptor (hPXR) against the NCATS DSHEA and TCM libraries: Luminescence readout (AID 1920059). Further: 0% is about no effect. The note with it: hPXR dual reporter cells, luciferase luminescence agonist; series mostly up to 40 µM. A digest of the protocol: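 Luminescent PXR reporter read (ONE-Glo) after a CellTiter-Fluor viability read, following 24 h, 37C treatment of HepG2 cells stably carrying hPXR-Luc.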

For test [19] the target is unchanged. Kind of test: Dual reporter qHTS for antagonist of Pregnane X Receptor (hPXR) against the NCATS DSHEA and TCM libraries: Luminescence Readout (AID 1920060). Further: 0% is about no effect. The note with it: hPXR dual reporter cells, luciferase luminescence, antagonist mode; series mostly up to 40 µM. A digest of the protocol:
(§2)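 HepG2 hPXR-Luc, 2000 cells/well, charcoal-stripped FBS medium; 5 h attach; RIF 2 uM final; 24 h 37C/5% CO2; CellTiter-Fluor 1 h, fluor 405/540; ONE-Glo 30 min RT, lum.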

Test [20] in a line: Dual reporter qHTS for antagonist of Pregnane X Receptor (hPXR) against the NCATS DSHEA and TCM libraries: Fluorescence Readout (AID 1920061). Further: 0% is about no effect. To be noted: PXR dual reporter cells, antagonist mode; series mostly up to 40 µM. A digest of the protocol:
as §2

Where “and” joins values, the source holds several entries; their conditions need not be identical. Identical values can stand only once. Results filed as inconclusive are left out. Calls of active or inactive are those of the source. Unless noted, the call rests on the fitted dose curve; in most records, active means well fitted curve in the direction sought with a large enough effect; inconclusive means small, poorly fitted or top-dose-only effect, or another doubt; inactive means no such curve, though single readings can be large; an effect the other way counts as inactive or inconclusive.

Retinoic acid receptor RXR-alpha (Homo sapiens), sequence (P19793 whole entry, looked up): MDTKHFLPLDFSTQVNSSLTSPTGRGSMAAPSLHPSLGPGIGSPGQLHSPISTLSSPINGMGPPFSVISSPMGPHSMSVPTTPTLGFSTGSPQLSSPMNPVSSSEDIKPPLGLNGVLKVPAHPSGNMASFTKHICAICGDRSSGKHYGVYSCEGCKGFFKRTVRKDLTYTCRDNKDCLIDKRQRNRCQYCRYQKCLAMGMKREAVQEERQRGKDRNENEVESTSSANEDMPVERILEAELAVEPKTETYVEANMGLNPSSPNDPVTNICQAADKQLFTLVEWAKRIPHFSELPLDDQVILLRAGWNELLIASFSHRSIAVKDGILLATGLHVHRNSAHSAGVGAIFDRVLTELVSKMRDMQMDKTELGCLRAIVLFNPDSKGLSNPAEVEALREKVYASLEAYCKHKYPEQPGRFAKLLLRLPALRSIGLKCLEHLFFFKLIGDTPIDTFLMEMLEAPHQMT
Peroxisome proliferator-activated receptor gamma (Homo sapiens), sequence (P37231 whole entry, looked up): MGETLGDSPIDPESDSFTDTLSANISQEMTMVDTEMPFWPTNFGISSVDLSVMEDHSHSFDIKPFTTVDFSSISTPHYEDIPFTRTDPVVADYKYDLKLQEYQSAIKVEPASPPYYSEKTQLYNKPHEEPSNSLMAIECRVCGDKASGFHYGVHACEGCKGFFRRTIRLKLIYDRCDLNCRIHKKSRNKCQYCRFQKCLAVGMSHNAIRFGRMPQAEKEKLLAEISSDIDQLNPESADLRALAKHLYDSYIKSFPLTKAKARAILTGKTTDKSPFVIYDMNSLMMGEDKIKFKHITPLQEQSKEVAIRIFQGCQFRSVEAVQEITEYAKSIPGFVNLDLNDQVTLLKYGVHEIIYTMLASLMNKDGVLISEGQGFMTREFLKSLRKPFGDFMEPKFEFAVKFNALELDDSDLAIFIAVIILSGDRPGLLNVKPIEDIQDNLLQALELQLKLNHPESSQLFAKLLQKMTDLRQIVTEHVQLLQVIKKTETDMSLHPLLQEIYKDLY
Cytochrome P450 2C19 (Homo sapiens), sequence (P33261 whole entry, looked up): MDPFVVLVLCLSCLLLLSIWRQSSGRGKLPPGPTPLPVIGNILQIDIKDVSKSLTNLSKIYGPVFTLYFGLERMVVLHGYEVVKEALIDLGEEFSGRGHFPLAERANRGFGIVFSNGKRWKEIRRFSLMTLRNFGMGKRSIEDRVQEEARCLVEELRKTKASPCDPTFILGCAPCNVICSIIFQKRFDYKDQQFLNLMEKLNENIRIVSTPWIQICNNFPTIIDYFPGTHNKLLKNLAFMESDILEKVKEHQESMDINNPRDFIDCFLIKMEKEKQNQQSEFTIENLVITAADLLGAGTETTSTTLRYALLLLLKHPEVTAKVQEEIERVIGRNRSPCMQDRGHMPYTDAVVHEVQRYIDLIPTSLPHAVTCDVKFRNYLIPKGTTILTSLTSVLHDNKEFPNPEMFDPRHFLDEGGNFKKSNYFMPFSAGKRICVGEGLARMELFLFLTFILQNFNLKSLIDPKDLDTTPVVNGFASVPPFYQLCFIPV
Nuclear receptor subfamily 1 group I member 2 (Homo sapiens), sequence (O75469 whole entry, looked up): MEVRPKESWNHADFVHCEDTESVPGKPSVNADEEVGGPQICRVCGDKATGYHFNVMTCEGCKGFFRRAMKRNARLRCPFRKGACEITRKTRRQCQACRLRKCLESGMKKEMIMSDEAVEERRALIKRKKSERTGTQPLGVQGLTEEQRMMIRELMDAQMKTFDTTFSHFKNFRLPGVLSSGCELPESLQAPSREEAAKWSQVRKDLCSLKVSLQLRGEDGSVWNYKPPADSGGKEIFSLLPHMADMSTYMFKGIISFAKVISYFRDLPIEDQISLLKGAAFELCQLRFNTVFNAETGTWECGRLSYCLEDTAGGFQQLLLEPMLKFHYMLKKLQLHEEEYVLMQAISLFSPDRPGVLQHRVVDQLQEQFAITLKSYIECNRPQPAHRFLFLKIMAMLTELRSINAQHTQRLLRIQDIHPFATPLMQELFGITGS
Cytochrome P450 3A4 (Homo sapiens), sequence (P08684 whole entry, looked up): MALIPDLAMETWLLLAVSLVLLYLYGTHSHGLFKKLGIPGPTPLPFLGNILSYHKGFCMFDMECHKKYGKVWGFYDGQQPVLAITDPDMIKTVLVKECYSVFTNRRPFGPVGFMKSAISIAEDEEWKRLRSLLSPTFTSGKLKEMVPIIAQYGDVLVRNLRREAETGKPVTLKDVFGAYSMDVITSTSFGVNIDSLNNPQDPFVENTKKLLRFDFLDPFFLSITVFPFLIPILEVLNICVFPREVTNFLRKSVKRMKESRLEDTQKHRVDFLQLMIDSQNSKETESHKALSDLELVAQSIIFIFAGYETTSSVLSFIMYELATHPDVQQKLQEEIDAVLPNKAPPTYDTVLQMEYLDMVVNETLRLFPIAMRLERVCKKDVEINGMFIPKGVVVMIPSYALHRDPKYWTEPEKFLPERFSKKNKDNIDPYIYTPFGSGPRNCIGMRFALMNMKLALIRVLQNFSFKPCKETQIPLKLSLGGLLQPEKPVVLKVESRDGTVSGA

Regarding `COc1ccc(-c2oc3cc(OC)c(OC)c(O)c3c(=O)c2OC)cc1O`, in test [1], the Potency is 816 nM (active).
As to `CCCCCCCCOC(=O)c1cc(O)c(O)c(O)c1`, the result in test [2] and in test [3] was inactive. Besides, the max response in test [4] is -11.7%.
For `O=C(O)c1cc(O)c2c(c1)[C@H]([C@H]1c3cc(C(=O)O)cc(O)c3C(=O)c3c(O[C@@H]4OC(CO)C(O)C(O)C4O)cccc31)c1cccc(O[C@@H]3OC(CO)C(O)C(O)C3O)c1C2=O` (some centres not stated), the Potency result in [5] and in test [6] was “inactive” in each case. For the same compound, the activity, negative = inhibition in [7] (parasite line A) is -10% (inactive); in test [7] (parasite line B), -4.26% (inactive).
For the compound `CC12CCC(CC1=O)C2(C)C` (configuration not stated), the max response is 0.96% and -15.4% in [8]; -5.66% and -6.43% in [4]; -2.81% (inactive) and -7.37% (inactive) in test [12]. The compound was classed as inactive in [9]. Besides, the activation in [10] was -2.06% (inactive) and 2.14% (inactive); in test [11], -0.0521% (inactive) and -0.265% (inactive).
Take `O=C1CC(c2ccccc2)Oc2ccccc21` (configuration not stated): the Potency entry in test [5] and in [6] was “inactive” throughout.
With `O=C(O)CCCCCCCCC(=O)O`, the outcome in test [2], in test [3] and in [9] was inactive. The max response in test [8] is 9.91%; in test [12], -12.5% (inactive). The activation in test [10] was 0.877% (inactive); in test [11] it was -1.2% (inactive).
For the compound `CCCCN(Cc1ccc(C(=O)NO)cc1)C(=O)Nc1ccccc1`, the Potency entry in test [1] was “inactive”.
As to `OCC1=C[C@@H](O)[C@@H]2C=CO[C@@H](OC3O[C@H](CO)[C@@H](O)[C@H](O)[C@H]3O)[C@H]12` (some centres not stated), the Potency result in [13], in test [14] and in test [18] was “inactive” each time. The outcome in [15], in test [17], in [19] and in test [20] was inactive. Also, the max response in test [16] was 1.01% (inactive).
On to `CCCCCCCCCC=O`, for which the Potency entry in test [13], in [14] and in test [18] was “inactive” each time. Besides, the result in test [15], in test [17], in [19] and in test [20] was inactive. Also, in test [16], the max response was 0.0179% (inactive).
Take `CCCCCC/C=C\CCCCCCCC(=O)O`: the Potency result in test [14] and in test [18] was “inactive” throughout. Moreover, the outcome in test [15], in [17], in test [19] and in [20] was inactive. For the same compound, the max response in test [16] was 0.217% (inactive).

(Values after PubChem BioAssay (NCATS).)
